This is a sample that favours compounds with a hit; in the whole collection about 7.7% have one here.
TbPYK inhibitor: blocks Trypanosoma brucei pyruvate kinase | Q57TT1 | TbPYK enzyme, Kinase-Glo Plus ATP luminescence, 45 min | Potency, µM (top dose mostly 76.8 µM), most hits filed as inhibitors | 0.12% of 410,000 active | AID 624173; further: nearly all actives have a fitted effect of over 50% in size
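Assay buffer: 50 mM TEA pH 7.2, 100 mM KCl, 10 mM MgCl2, 0.05% BSA, 0.01% Tween-20. Pyruvate kinase from T. brucei plus substrate met compound, then ADP (130 uM final). Luminescence was read post 45 min RT.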
HCMV antiviral: human cytomegalovirus inhibition. 4.5% of 410,000 active. AID 1259415. activity change, negative = inhibition, % at 57.5 µM. HFF cells, HCMV-luciferase reporter, 72 h; stronger effect = lower value; in the data active means activity change below about -60%; inconclusive means no clear call, values can overlap the other calls; inactive means above about -39%
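Two compound doses tested in HFFs infected with HCMV-luciferase, MOI 1 PFU/cell, 72 h at 37C. Lysate luminescence read with OneGlo; data normalized against buffer-only and 10uM Salinomycin inhibitor controls.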
RE007 growth inh: less growth of the S. pombe RE007 Vpr strain. S. pombe RE007 Vpr strain, BacTiter-Glo ATP luminescence, 24 h. Potency, µM (top dose mostly 92.2 µM), usual class: inhibitors. 0.21% of 360,000 active. AID 651644; active means well fitted falling curve with a large enough effect; inconclusive means small, poorly fitted or top-dose-only effect; inactive means no such curve, though single readings can be large or run the other way; further: nearly all actives have a fitted effect of over 50% in size
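Fission yeast strain RE007, carrying one chromosomally integrated HIV-1 vpr copy, was seeded at OD 0.01 in PMG+AL medium with 23 nL pinned compound. After 24 h at 30 °C and 99% humidity, viability was read by BacTiter-Glo luminescence.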
FBPA Giardia inh: inhibitors of Giardia lamblia fructose-1,6-bisphosphate aldolase | AID 2451 | Potency, µM (top dose mostly 59.6 µM), usual class: inhibitors | purified Giardia FBPA | 0.71% of 290,000 active; further: nearly all actives have a fitted effect of over 55% in size
Target sequence (A8B2U2 whole entry, looked up): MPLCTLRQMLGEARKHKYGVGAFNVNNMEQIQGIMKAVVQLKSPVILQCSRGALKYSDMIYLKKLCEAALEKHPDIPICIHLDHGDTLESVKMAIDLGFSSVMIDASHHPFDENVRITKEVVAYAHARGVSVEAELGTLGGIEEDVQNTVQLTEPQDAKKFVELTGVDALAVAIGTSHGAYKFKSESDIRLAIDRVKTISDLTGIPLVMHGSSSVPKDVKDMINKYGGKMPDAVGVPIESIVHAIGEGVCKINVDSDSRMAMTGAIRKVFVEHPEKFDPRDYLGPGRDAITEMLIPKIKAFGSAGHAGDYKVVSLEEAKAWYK
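40 nM FBPA preincubated 10 min at RT with compound (up to 57.5 uM final), then substrate plus GAPDH/TPI/NAD/arsenate coupling and diaphorase/resazurin added. Fluorescence read after 20 min at RT, 525/598 nm.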
Sm TGR inh: inhibitors of Schistosoma mansoni thioredoxin glutathione reductase. AID 485364. Potency, µM (highest dose often 114 µM), actives largely listed as inhibitors. Q962Y6. 3% of 360,000 active. purified TGR, DTNB reduction, TNB absorbance 405 nm; further: nearly all actives have a fitted effect of over 60% in size
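Kinetic colorimetric format: TGR-catalysed, NADPH-driven DTNB reduction monitored via TNB absorbance. Enzyme dispensed at 20 nM; compound exposure 15 min at room temperature before reaction start.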
FMDV antiviral: foot and mouth disease virus antiviral activity. 1.2% of 410,000 active. FMDV antiviral cell-based qHTS. Potency, µM (doses to about 57.9 µM), actives largely listed as inhibitors; calls by dose curve; tested in HEK293T cells; further: read-out not given here; nearly all actives have a fitted effect of over 45% in size
A number is an active result; i = inactive; ? = inconclusive; nt = no result given. Unless noted, the call rests on the fitted dose curve; in most records, active means well fitted curve in the direction sought with a large enough effect; inconclusive means small, poorly fitted or top-dose-only effect, or another doubt; inactive means no such curve, though single readings can be large; an effect the other way counts as inactive or inconclusive.

SMILES	TbPYK inhibitor	HCMV antiviral	RE007 growth inh	FBPA Giardia inh	Sm TGR inh	FMDV antiviral
O=C(NCc1ccccc1Cl)c1nnc(Cc2cccc(F)c2)o1	i	i	nt	nt	i	i
Cc1oc(-c2ccc(Cl)cc2)nc1CS(=O)CC(=O)NC1CCCCCC1 (stereo unspecified)	i	i	i	nt	10µM	i
Cc1cc(Sc2ccc([N+](=O)[O-])cn2)ccc1Br	i	i	i	nt	nt	i
COC(=O)C1=C(C)N(CCc2ccc(OC)c(OC)c2)C(=O)/C1=C\c1ccc(O)cc1	i	?	nt	?	28.2µM	?
COc1ccc(-c2nc(CSCC(=O)N3CCN(c4cc(Cl)ccc4C)CC3)c(C)o2)cc1	i	-80.3	nt	nt	i	?
Clc1ccc(-c2nnc(-c3ccco3)nc2N2CCCCC2)cc1	?	?	i	i	2.8µM	i
COc1ccc(C2C(C(=O)Nc3ccccc3)=C(C)Nc3nc(-c4ccc(Cl)cc4)nn32)cc1 (stereo unspecified)	i	?	nt	nt	i	?
COC(=O)[C@@]1(Cc2ccc(OC)cc2)[C@H]2c3cc(C(=O)N4CCCC4)n(CCc4ccc(O)c(OC)c4)c3C[C@H]2CN1C(=O)c1ccccc1	nt	nt	nt	i	nt	nt
CC(C)C[C@@H](CN(C)N=O)N(C[C@H](Cc1ccccc1)N(CCc1ccccc1)N=O)N=O	i	i	i	i	40µM	i
CC(=O)c1cccc(NC(=S)NC(=O)c2ccccc2)c1	i	i	i	?	28.2µM	i
CCS(=O)(=O)c1ccc(N=Nc2ccc(O)c3ncccc23)c(OC)c1	i	-92.1	?	i	i	?
CC(=O)N1CCN(c2csc3ccc(F)cc3c2=O)CC1	i	i	nt	nt	89.1µM	i
O=C(c1ccc(Cl)cc1)N1CCN(c2ccnc3cc(Cl)ccc23)CC1	i	?	i	i	nt	28.2µM
CCC(=O)Nc1nc2n(n1)C(c1ccc(OC)cc1)C=C(c1ccccc1)N2 (stereo unspecified)	nt	nt	nt	i	4.5µM	nt
NS(=O)(=O)c1ccc(NC(=S)NC(=O)c2ccco2)cc1	i	i	i	?	56µM	i
Cc1ccc(S(=O)(=O)NC(Cc2ccccc2)C(=O)NN)cc1 (stereo unspecified)	i	i	i	i	i	i
COc1ccc(-c2cc(C(F)(F)F)n3nc(C(=O)NCc4ccco4)cc3n2)cc1	i	i	i	i	?	nt
COc1cccc(N2CCN(C(=O)Cn3ncc4c(=O)oc5ccccc5c43)CC2)c1	i	i	nt	nt	i	i
COc1cccc(N2CC(NC(=O)c3cccc(OC)c3OC)CC2=O)c1 (stereo unspecified)	i	i	nt	nt	i	i
CN(Cc1ccc(Cl)cc1)C(=O)CCl	i	-64.3	i	i	1.78µM	25.1µM
O=C(C#Cc1ccccc1)c1cccc([N+](=O)[O-])c1	i	i	?	i	0.251µM	25.1µM
COc1ccc(C2=Nn3c(nnc3-c3ccccc3F)SC2)cc1OC1CCOC1 (stereo unspecified)	i	i	nt	nt	nt	i
CCCc1c(CC)c(=N)c2ccccc2n1C	i	-87	?	i	i	?
O=C(CCC(=O)N1CCOc2ccc(Cl)cc21)NCCCN1CCN(c2ccccc2F)CC1	i	i	i	i	i	?
CC(C)c1ccc(CN(Cc2ccco2)c2cnc(S(C)(=O)=O)nc2C(=O)Nc2ccc(F)cc2)cc1	i	i	nt	nt	i	i
SMILES	TbPYK inhibitor	HCMV antiviral	RE007 growth inh	FBPA Giardia inh	Sm TGR inh	FMDV antiviral
CSc1ccc(C2c3[nH]c4ccccc4c3CCN2C(=O)CCC2CCCC2)cc1 (stereo unspecified)	i	-78	nt	nt	i	i
COc1ccc(-n2ccn(Cc3ccc(C)cc3)c(=O)c2=O)cc1OC	i	i	nt	nt	i	i
CCOc1cc(CNCCO)cc(Br)c1OCc1ccccc1Cl	i	i	i	i	i	13µM
CCCc1nnc(NC(=S)Nc2ccccc2)s1	i	i	i	i	i	i
CC(C)Cc1nc(S(=O)(=O)c2ccc(Cl)cc2)c(N2CCOCC2)o1	i	nt	i	i	2.24µM	i
OC(c1cccc(Cl)c1)c1nnc(Nc2cccc(Oc3ccccc3)c2)s1 (stereo unspecified)	nt	i	nt	nt	nt	nt
Cc1ccc(C(=O)N[C@@H](C)CN2C3=NC[C@H](C(C)C)N3C[C@H]2Cc2ccc(O)cc2)cc1Br	i	i	i	i	8.9µM	i
O=C1c2cccc3cccc(c23)C(=O)N1CCN1CCN(CC(O)COCc2ccc(Cl)cc2)CC1 (stereo unspecified)	i	-79	i	i	i	?
CCN1CCOC(=O)C1CC(=O)Nc1ccccc1C(F)(F)F (stereo unspecified)	i	i	nt	nt	10µM	i
Cc1ccc(-n2nc(C(=O)N3CCN(c4ccccc4F)CC3)c(=O)n(C)c2=O)cc1	i	i	nt	nt	i	i
O=C(CSc1nc(-c2cccc(F)c2)[nH]c1-c1ccccc1)Nc1ccc2c(c1)OCCO2	i	-106	nt	nt	i	?
Cc1ccccc1CN1CCN(c2ccc(S(=O)(=O)N3CCCC3)cn2)CC1	i	-64	i	nt	i	?
Cc1ccnc(NC(=O)C2COc3ccccc3O2)c1 (stereo unspecified)	i	-75	i	i	i	i
O=C(N[C@H](Cc1ccccc1)C(O)c1nc2ccccc2[nH]1)c1cccc2ccccc12 (stereo partly specified)	nt	i	nt	nt	nt	nt
CC(C)Cn1c(/C=N/Nc2nc3ccccc3[nH]2)nc2ccccc21	i	-97.0	i	i	i	25.1µM
CC1CCN(C(=O)CN2CC(C)Sc3ccccc32)CC1 (stereo unspecified)	i	i	nt	nt	i	i
CC(C)(C)c1ccc(S(=O)(=O)NCc2nc3cccnc3n2Cc2ccccc2Cl)cc1	i	i	nt	nt	i	i
Cc1cccc(OCCCCCn2ccnc2)c1C	i	-80.8	i	i	i	i
OC(c1ccc(Cl)cc1)c1nnc(Nc2ccc(F)c(Cl)c2)s1 (stereo unspecified)	nt	-63	nt	nt	nt	nt
CCOC(=O)c1sc2nc(CC(=O)OC)nc(NCCN3CCOCC3)c2c1C	i	?	i	i	25µM	i
CC(=O)OC1CC[C@]2(C)C(CCC3C2CC[C@]2(C)C(C4=CC(=O)OC4)C(OC(C)=O)CC32O)C1 (stereo partly specified)	nt	nt	nt	i	nt	?
COc1ccc(S(=O)(=O)c2c(Nc3c(C)cccc3C)sc(C(=O)c3ccc4c(c3)OCO4)c2N)cc1	i	-87.4	nt	nt	i	i
S=C(NCc1ccco1)Nc1ccc(Cl)cc1	i	i	i	i	?	i
Cn1cc(C(=O)N/N=C/C2=C(N3CCOCC3)C(=C/c3ccc([N+](=O)[O-])cc3)/CC2)ccc1=O	i	i	i	nt	nt	i
CCOc1cc(/C=N/NC(=O)Cn2nc([N+](=O)[O-])cc2C)cc(Br)c1OCc1ccccc1F	i	-96.2	i	i	i	i
CC(C)Oc1ccc(CNC(=O)c2ccc(CS(=O)Cc3ccccc3Cl)o2)cc1 (stereo unspecified)	i	i	nt	nt	45µM	?

High-throughput results from PubChem BioAssay.
